This note sets out measurements from PubChem BioAssay (EPA / NIEHS).

For assay [1], the target named is human Muscarinic, M4 Receptor, CHRM4 (gene 1132) (UniProt P08173). Kind of assay: NVS_GPCR_hM4: NovaScreen (NVS) G Protein-Coupled Receptor Assay for human Muscarinic, M4 Receptor (AID 2283274). The procedure, abridged:
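Cell-free radioligand displacement using CHO-derived human M4 receptor protein, 1 h after dosing; bound radioactivity by filtration and scintillation counting. Primary screen single 25 uM duplicate, actives followed in concentration series.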

The target of assay [2] is Muscarinic acetylcholine receptor M5 (Homo sapiens) (UniProt P08912). The assay is described as follows: NVS_GPCR_hM5: NovaScreen (NVS) G Protein-Coupled Receptor Assay for human Muscarinic, M5 Receptor (AID 2283275). The procedure, abridged: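 Radioligand displacement on CHO-derived membrane preparations, 1 h, filter-based scintillation counting. Single-concentration duplicate screen at 25 uM; hits (e.g. 30% inhibition) retested in singleton concentration-response up to 50 uM. Loss of binding fitted versus DMSO.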

Assay [3] addresses human Neurokinin, NK2 Receptor, TACR2 (gene 6865) (UniProt P21452). The assay is described as follows: NVS_GPCR_hNK2: NovaScreen (NVS) G Protein-Coupled Receptor Assay for human Neurokinin, NK2 Receptor (AID 2283278).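 Also: actives reduce bound radioligand signal relative to DMSO baseline.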 A digest of the protocol: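 Cell-free radioligand binding using receptor protein extracted from CHO cells; readings taken 4 hours after chemical dosing by filter-based scintillation counting. Primary screen ran single concentration (25 uM) in duplicate; actives followed up in concentration series, loss-of-signal versus DMSO baseline.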

The target of assay [4] is human Neuropeptide Receptor Y1 (NPY1), NPY1R (gene 4886) (UniProt P25929). The assay is described as follows: NVS_GPCR_hNPY1: NovaScreen (NVS) G Protein-Coupled Receptor Assay for human Neuropeptide Receptor Y1 (NPY1) (AID 2283276). The procedure, abridged:
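Cell-free radioligand binding using receptor extracted from SK-N-MC cells, 1 h incubation, filter-based scintillation counting. Primary screen single concentration 25 uM in duplicate; actives followed in concentration series. Loss of bound signal scored versus DMSO.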

Assay [5] addresses Muscarinic acetylcholine receptor M3 (Homo sapiens) (UniProt P20309). Kind of assay: NVS_GPCR_hM3: NovaScreen (NVS) G Protein-Coupled Receptor Assay for human Muscarinic, M3 Receptor (AID 2283272). The procedure, abridged:
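Radioligand displacement binding on human M3 receptor in CHO-derived membranes, 1 h incubation, filter-based scintillation counting. Primary screen in duplicate at 25 uM; actives followed up in concentration series; loss of signal versus DMSO.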

Assay [6] concerns the target Muscarinic acetylcholine receptor M2 (Homo sapiens) (UniProt P08172). The assay is described as follows: NVS_GPCR_hM2: NovaScreen (NVS) G Protein-Coupled Receptor Assay for human Muscarinic, M2 Receptor (AID 2283273). The procedure, abridged:
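Cell-free radioligand binding using membranes from CHO cells expressing the receptor; filter-based scintillation counting after 1 hour of compound exposure. Loss of specific binding relative to DMSO baseline; primary screen at 25 uM in duplicate, actives then run in concentration series.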

Assay [7] deals with Neuropeptide Y receptor type 2 (Homo sapiens) (UniProt P49146). Kind of assay: NVS_GPCR_hNPY2: NovaScreen (NVS) G Protein-Coupled Receptor Assay for human Neuropeptide Receptor Y2 (NPY2) (AID 2283277). A digest of the protocol: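 Radioligand binding on membranes extracted from SK-N-MC cells, cell-free, read 1 h after dosing by filter-based scintillation counting. Loss of signal vs DMSO. Primary screen in duplicate at 25 uM; actives followed up in concentration-response up to 50 uM.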

In assay [8] the target is human Neurotensin Receptor (NTS), NTSR1 (gene 4923) (UniProt P30989). Kind of assay: NVS_GPCR_hNTS: NovaScreen (NVS) G Protein-Coupled Receptor Assay for human Neurotensin Receptor (NTS) (AID 2283279). A digest of the protocol: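 Radioligand displacement on human NTSR1 protein from CHO cells, cell-free, 1 h, filter-based scintillation counting. Primary screen at 25 uM in duplicate; hits rerun in concentration-response up to 50 uM.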

The target in assay [9] is Muscarinic acetylcholine receptor M1 (Homo sapiens) (UniProt P11229). The assay is described as follows: NVS_GPCR_hM1: NovaScreen (NVS) G Protein-Coupled Receptor Assay for human Muscarinic, M1 Receptor (AID 2283270). The procedure, abridged: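 Cell-free radioligand displacement using membrane protein extracted from CHO cells, read by filter-based scintillation counting 1 h after dosing. Loss of bound signal fitted versus DMSO; primary screen single concentration 25 uM in duplicate, actives followed by concentration series.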

SMILES strings stand for the structures. Inconclusive results are not listed. Active and inactive are the calls of the source. The calls were made as follows: active = hit-call score of the fitted dose curve at least 0.9, where 1 is the maximum; inconclusive = response in the unintended direction; inactive = score below 0.9.

human Neurokinin, NK2 Receptor, TACR2 (gene 6865), sequence (P21452 whole entry, looked up): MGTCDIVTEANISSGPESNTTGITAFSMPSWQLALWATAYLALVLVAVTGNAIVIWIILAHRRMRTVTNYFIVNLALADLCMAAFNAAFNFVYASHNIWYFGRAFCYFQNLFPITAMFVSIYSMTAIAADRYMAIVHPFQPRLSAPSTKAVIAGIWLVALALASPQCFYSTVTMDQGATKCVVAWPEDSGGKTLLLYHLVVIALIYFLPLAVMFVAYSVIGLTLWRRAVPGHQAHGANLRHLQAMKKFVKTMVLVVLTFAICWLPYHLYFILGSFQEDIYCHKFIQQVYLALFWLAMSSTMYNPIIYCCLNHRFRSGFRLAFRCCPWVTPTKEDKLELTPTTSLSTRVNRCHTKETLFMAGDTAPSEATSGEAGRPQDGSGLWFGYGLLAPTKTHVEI
Muscarinic acetylcholine receptor M3 (Homo sapiens), sequence (P20309 whole entry, looked up): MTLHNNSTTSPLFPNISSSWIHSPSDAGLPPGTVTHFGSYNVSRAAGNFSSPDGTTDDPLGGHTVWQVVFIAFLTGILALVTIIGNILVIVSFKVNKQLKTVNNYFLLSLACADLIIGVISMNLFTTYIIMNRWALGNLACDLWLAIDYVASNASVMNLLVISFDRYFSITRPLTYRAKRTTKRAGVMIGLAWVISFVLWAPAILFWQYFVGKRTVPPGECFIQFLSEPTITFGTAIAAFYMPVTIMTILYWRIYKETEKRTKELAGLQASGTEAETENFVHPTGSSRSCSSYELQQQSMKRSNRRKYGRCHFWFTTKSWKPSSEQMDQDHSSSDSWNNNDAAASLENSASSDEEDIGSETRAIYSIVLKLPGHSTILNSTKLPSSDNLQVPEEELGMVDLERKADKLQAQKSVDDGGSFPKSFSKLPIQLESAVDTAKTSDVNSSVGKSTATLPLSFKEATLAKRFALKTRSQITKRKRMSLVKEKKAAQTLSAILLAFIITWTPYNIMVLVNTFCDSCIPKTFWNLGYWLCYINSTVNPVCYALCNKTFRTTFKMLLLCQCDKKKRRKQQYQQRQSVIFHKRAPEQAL
Muscarinic acetylcholine receptor M5 (Homo sapiens), sequence (P08912 whole entry, looked up): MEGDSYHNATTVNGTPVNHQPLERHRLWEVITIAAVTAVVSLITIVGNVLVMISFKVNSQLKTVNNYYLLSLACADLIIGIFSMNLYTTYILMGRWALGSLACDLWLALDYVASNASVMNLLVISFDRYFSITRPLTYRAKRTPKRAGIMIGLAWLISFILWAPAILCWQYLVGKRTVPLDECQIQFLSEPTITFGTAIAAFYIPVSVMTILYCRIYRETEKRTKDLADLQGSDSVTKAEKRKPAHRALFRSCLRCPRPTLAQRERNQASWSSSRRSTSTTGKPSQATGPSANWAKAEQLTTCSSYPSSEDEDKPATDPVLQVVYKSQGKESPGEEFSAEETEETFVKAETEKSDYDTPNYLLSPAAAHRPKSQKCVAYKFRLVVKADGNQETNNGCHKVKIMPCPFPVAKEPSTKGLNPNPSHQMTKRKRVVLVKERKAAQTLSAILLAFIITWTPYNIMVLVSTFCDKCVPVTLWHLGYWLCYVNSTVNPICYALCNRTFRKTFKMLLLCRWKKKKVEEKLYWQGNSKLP
Muscarinic acetylcholine receptor M2 (Homo sapiens), sequence (P08172 whole entry, looked up): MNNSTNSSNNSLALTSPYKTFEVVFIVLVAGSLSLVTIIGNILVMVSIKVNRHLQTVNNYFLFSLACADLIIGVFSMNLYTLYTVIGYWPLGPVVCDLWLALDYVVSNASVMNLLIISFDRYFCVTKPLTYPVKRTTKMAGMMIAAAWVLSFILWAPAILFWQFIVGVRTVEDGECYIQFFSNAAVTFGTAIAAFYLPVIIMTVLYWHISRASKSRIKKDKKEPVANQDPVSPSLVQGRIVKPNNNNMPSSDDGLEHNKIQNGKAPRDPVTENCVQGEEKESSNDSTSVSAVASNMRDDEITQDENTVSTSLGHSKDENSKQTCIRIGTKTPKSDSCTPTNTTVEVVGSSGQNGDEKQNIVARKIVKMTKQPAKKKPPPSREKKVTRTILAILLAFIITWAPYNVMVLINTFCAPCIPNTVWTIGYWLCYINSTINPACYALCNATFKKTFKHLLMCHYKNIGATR
human Muscarinic, M4 Receptor, CHRM4 (gene 1132), sequence (P08173 whole entry, looked up): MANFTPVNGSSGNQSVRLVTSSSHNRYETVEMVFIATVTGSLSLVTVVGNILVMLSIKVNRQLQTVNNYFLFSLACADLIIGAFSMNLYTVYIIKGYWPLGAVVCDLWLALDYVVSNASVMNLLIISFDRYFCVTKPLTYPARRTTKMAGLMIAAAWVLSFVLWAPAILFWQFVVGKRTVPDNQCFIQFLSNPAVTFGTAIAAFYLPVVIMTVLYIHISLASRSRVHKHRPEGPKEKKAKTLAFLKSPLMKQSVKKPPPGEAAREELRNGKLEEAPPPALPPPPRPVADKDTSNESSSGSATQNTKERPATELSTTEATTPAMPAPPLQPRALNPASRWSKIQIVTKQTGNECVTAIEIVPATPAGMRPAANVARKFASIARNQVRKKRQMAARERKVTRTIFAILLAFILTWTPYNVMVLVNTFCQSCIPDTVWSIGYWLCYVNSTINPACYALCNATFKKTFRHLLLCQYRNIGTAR
Neuropeptide Y receptor type 2 (Homo sapiens), sequence (P49146 whole entry, looked up): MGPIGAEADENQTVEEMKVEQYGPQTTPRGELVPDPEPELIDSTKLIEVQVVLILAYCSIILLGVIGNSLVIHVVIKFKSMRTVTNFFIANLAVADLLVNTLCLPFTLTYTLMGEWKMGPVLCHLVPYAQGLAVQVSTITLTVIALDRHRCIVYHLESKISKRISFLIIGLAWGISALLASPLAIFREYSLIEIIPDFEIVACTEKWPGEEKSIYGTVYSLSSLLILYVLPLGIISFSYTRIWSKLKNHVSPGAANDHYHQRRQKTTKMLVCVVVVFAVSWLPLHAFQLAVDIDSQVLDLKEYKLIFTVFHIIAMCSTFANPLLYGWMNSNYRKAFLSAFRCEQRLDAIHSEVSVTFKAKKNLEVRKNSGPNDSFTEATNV
human Neuropeptide Receptor Y1 (NPY1), NPY1R (gene 4886), sequence (P25929 whole entry, looked up): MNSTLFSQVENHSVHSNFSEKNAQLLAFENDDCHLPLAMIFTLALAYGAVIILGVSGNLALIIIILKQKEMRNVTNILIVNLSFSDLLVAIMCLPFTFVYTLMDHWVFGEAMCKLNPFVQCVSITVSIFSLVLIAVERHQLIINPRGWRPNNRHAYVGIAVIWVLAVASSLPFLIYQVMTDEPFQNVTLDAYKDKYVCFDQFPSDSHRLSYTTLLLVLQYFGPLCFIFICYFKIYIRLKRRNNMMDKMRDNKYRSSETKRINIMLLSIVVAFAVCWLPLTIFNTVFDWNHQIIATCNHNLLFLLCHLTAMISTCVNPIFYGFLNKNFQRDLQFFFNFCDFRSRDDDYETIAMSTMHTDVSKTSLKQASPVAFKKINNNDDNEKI
Muscarinic acetylcholine receptor M1 (Homo sapiens), sequence (P11229 whole entry, looked up): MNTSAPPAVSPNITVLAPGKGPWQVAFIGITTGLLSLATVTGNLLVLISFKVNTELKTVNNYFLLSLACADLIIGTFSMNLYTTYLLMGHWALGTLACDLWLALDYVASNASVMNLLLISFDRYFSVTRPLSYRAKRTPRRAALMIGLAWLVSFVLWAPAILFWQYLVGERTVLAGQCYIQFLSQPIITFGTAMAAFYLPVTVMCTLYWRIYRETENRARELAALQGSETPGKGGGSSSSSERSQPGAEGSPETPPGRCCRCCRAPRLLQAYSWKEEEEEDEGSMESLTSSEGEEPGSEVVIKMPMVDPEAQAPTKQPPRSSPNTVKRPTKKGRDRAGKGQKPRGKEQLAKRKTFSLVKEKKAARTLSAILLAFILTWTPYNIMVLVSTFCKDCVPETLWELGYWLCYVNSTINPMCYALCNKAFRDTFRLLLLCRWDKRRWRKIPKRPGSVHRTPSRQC
human Neurotensin Receptor (NTS), NTSR1 (gene 4923), sequence (P30989 whole entry, looked up): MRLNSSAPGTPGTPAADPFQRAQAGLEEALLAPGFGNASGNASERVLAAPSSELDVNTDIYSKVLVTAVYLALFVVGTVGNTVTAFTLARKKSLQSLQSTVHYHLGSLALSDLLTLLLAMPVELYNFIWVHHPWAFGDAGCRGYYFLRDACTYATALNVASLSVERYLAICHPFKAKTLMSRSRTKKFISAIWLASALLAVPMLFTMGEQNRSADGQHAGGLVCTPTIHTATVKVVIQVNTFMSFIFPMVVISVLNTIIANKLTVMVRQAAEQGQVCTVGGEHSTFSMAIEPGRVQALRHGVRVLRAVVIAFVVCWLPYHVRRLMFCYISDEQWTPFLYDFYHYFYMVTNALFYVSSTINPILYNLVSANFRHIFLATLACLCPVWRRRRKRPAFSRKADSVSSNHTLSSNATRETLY

One may read the AC50 as the midpoint of the concentration-response curve, whichever way the signal moves. Turning to `CN1CCN(Cc2cc(-c3ccc4[nH]c(=O)oc4c3)co2)[C@@H](c2ccc(F)cc2)C1`, the half-maximal activity concentration (AC50) in [1] was 26.7 µM (active); in assay [2], 14.8 µM (active); in assay [3] it was 35.4 µM (active).
With `NC(=O)Cn1c(=O)cc(CCN2CCN(c3nccc4sccc34)CC2)c2ccc(F)cc21`, the concentration at half-maximal activity (AC50) in [4] is 9.95 µM (active); in [3], 33.7 µM (active).
Regarding `CCCc1cc(=O)[nH]c(=S)[nH]1`, the result in [3] was inactive.
As to `COc1cc(-c2nc(NC(=O)c3cc4cc(C)cc(C)c4n3CC(=O)O)sc2CCC2CCCCC2)c(OC)cc1Cl`, the AC50 in [3] was 15.9 µM (active).
For the compound `CC(=O)Oc1ccccc1C(=O)O`, in [4], the concentration at half-maximal activity (AC50) was 4.96 µM (active).
Turning to `COc1cc(S(=O)(=O)O)c(C)cc1N=Nc1c(O)ccc2cc(S(=O)(=O)O)ccc12`, the call in [5] and in [1] was inactive. The AC50 is 36.1 µM (active) in assay [6] and 31.4 µM (active) in assay [2].
On to `CCCCCCOCCO`, for which, in assay [7], the compound was classed as inactive.
`CCOc1ccc2c(c1)C(C)=CC(C)(C)N2`: the compound was called inactive in assay [3].
For the compound `Cc1cccc(C)c1O`, the compound was classed as inactive in assay [8].
Regarding `CC1=C(/C=C/C(C)=C/C=C/C(C)=C/CO)C(C)(C)CCC1`, in [3], the compound was called inactive.
With `CCCCCCCCCCCC(=O)OC`, in [7], the AC50 was 6.92 µM (active).
As for `O=C(N[C@@H](Cc1ccccc1)[C@@H](O)C(=O)N1C[C@@H](O)[C@@H](O)C1)c1cc2cc(Cl)ccc2[nH]1`, in assay [1], the compound was classed as inactive. In addition, the AC50 in [3] is 22.6 µM (active).
As for `Nc1ccc2c(c1)C(=O)c1ccccc1C2=O`, the call in assay [6] was inactive.
Regarding `Cc1nc(-c2ccc3c(c2)CCN(CCC2CCC(NC(=O)/C=C/c4ccc(F)cc4)CC2)CC3)no1` (configuration not stated), the values for the AC50 in [9], in [6] and in assay [1] were 0.148 µM (active), 0.0463 µM (active) and 0.123 µM (active), respectively. The call in [5] and in [2] was inactive.
`C=CCOC(=O)c1ccccc1C(=O)OCC=C`: the half-maximal activity concentration (AC50) in [5] is 36.7 µM (active).
Take `Oc1ccc2ccccc2c1N=Nc1ccccc1`: in [3], the call was inactive.
